Compound activity as filed in PubChem BioAssay.
A selection: hits, their analogues and other compounds. The true share with any hit is near 21%.
Pf growth 48h = P. falciparum growth inhibition at 48 hours (one generation) | P. falciparum luciferase growth in erythrocytes, 48 h | Potency, µM (top dose mostly 28.7 µM), for the others: at the top dose activity change, negative = inhibition, hits mostly inhibitors | actives 5.9% (n = 310,000); note: potency is the fitted concentration of half-maximal effect; % is set by controls: 0 for no effect and ±100 for the full control effect
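First compound was added to culture medium, then infected red cells at 0.1% parasitemia and 2% hematocrit (final). After incubation at 37 C under 5% CO2, luciferase detection reagent was dispensed and light output recorded.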
Shiga toxin inh = inhibitors of Shiga toxin in Vero cells | inhibition, % at 38.7 µM | AID 2315 | actives 9.2% (n = 290,000) | Vero cells, Shiga toxin protein synthesis inhibition reporter; in the data active = inhibition mostly above about 28%, no sharp cut-off; inactive = mostly below about 43%; note: 0% is about no effect
FBPA Giardia inh = inhibitors of Giardia lamblia fructose-1,6-bisphosphate aldolase; purified Giardia FBPA; Potency, µM (doses to about 59.6 µM), without a hit: at the top dose activity, negative = inhibition, most hits filed as inhibitors; A8B2U2; actives 0.71% (n = 290,000); note: potency is the fitted concentration of half-maximal effect; % is set by controls: 0 for no effect and ±100 for the full control effect; nearly all actives have a fitted effect of over 55% in size
Target sequence (A8B2U2 whole entry, looked up): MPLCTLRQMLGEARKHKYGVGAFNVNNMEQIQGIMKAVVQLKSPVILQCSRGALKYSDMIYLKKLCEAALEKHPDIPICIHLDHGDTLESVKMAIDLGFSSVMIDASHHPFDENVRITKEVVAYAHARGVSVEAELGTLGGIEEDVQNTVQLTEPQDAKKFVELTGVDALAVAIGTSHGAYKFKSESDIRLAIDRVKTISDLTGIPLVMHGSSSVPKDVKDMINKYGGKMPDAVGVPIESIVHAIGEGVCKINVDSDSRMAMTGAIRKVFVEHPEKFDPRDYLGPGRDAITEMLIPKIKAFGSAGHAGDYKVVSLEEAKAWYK
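Giardia FBPA (40 nM reagent) was preincubated 10 min at RT with compound (up to 57.5 uM final), then substrate plus GAPDH/TPI/NAD/arsenate coupling system with diaphorase/resazurin was added; resorufin fluorescence (525/598 nm) was read after 20 min.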
CHX counter = affects cycloheximide protein synthesis inhibition readout, counter-screen | max response, % | cell reporter, cycloheximide protein synthesis inhibition counterscreen | AID 2314 | actives 12% (n = 300,000); in the data active = max response mostly above about 13%, no sharp cut-off; inactive = mostly below about 14%; note: read at 38.3 µM for the half of the compounds with a filed dose; 0% is about no effect
NS1 function inh = blocks influenza NS1 protein function | Potency, µM (doses to about 46.1 µM), without a hit: at the highest dose activity, positive = more growth | actives 0.4% (n = 270,000) | AID 2326; calls by dose curve; note: potency is the fitted concentration of half-maximal effect; actives are rising curves; nearly all actives have a fitted effect of over 50% in size
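Growth recovery, yeast-based: influenza A NS1 expressed in S. cerevisiae causes slow growth, and suppressors are detected by OD600. The parent strain without NS1 is used as positive control.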
Pf growth 96h = inhibits malaria parasite growth, 96 h; P. falciparum luciferase reporter growth, 96 h; AID 504834; Potency, µM (doses to about 28.7 µM), for inactives: at the highest dose activity change, negative = inhibition, actives largely listed as inhibitors; actives 6.9% (n = 320,000); note: potency is the fitted concentration of half-maximal effect; % is set by controls: 0 for no effect and ±100 for the full control effect
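Erythrocytes infected with luciferase-expressing P. falciparum were dispensed at 2% hematocrit and 0.05% parasitemia (final), then incubated with compounds 96 hours at 37 C in 5% CO2. Luminescence after detection reagent addition reported growth.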
* = called active by the depositor. Unless noted, calls come from the whole dose curve; as a rule, active = well fitted curve in the direction sought with a large enough effect; inconclusive = small, poorly fitted or top-dose-only effect, or another doubt; inactive = no such curve, though single readings can be large; an effect the other way counts as inactive or inconclusive.

Screening O=C(Nc1ccc2oc(-c3ccc4ccccc4c3)nc2c1)c1ccc2c(c1)OCCO2 returned Pf growth 48h 30%, Shiga toxin inh 5, FBPA Giardia inh 1%, CHX counter 27, NS1 function inh -2% and Pf growth 96h 93%.
Screening Cc1ccc2c(Cl)c(C(=O)Nc3cccnc3)sc2c1 returned Pf growth 48h 16%, Shiga toxin inh 126*, FBPA Giardia inh -3%, CHX counter 58*, NS1 function inh -25% and Pf growth 96h 32%.
Screening Cc1nc2nc(SCC(=O)N3CCC4(CC3)OCCO4)nn2c(C)c1Cc1ccccc1 returned Shiga toxin inh -2, FBPA Giardia inh 4%, CHX counter -3, NS1 function inh -4% and Pf growth 96h -9%.
Screening Cc1cc(C)nc(S/C=C/C(=O)c2ccc(F)cc2)n1 returned Pf growth 48h inconclusive, Shiga toxin inh 68*, FBPA Giardia inh 2%, CHX counter 37*, NS1 function inh -6% and Pf growth 96h -19%.
For O=C(CNc1ccccc1Cl)N/N=C1\CCCc2ccccc21 the results were Pf growth 48h 0%, Shiga toxin inh -13, FBPA Giardia inh 6%, CHX counter 2, NS1 function inh 0% and Pf growth 96h 0%.
`O=C(CNC(=O)c1ccccc1)N/N=C/c1ccc([N+](=O)[O-])o1` gave Pf growth 48h 4.7µM*, Shiga toxin inh 1, FBPA Giardia inh -6%, CHX counter 10, NS1 function inh 3% and Pf growth 96h inconclusive.
`CC(=O)c1cnc2c(-c3ccc(Cl)cc3)cnn2c1C` gave Pf growth 48h 268%, Shiga toxin inh 40*, FBPA Giardia inh 2%, CHX counter 14, NS1 function inh 2% and Pf growth 96h 2%.
`COc1ccc(-c2nnc(SCC(=O)c3ccc(C)o3)o2)cc1` gave Pf growth 48h 28%, Shiga toxin inh 33, FBPA Giardia inh 2%, CHX counter 13*, NS1 function inh 2% and Pf growth 96h 4%.
`O=C(Nc1ccccc1)c1cccc(C(=O)Nc2ccccc2)n1` gave Pf growth 48h 6%, Shiga toxin inh -5, CHX counter -2, NS1 function inh 12% and Pf growth 96h inconclusive.
`Cc1nc(OCC(C)C)c2sc3nc4c(cc3c2n1)COC(C)(C)C4` gave Pf growth 48h 58%, Shiga toxin inh 60*, FBPA Giardia inh 2%, CHX counter 20*, NS1 function inh 7% and Pf growth 96h 121%.
`Cc1sc(-n2c(C)ccc2C)c(C#N)c1C` gave Pf growth 48h -22%, Shiga toxin inh -10, FBPA Giardia inh -9%, CHX counter -2, NS1 function inh 5% and Pf growth 96h 10µM*.
O=C(NCc1nnc(SCC(=O)N2CCCCCC2)o1)c1ccccc1F was read as Pf growth 48h 17%, Shiga toxin inh -2, CHX counter 10, NS1 function inh 6% and Pf growth 96h -16%.
O=C(/C=C/c1ccccc1[N+](=O)[O-])N1CCc2ccccc2C1 was read as Pf growth 48h 42%, Shiga toxin inh 22, FBPA Giardia inh 1%, CHX counter 21*, NS1 function inh -20% and Pf growth 96h inconclusive.
For O=C(Nc1ccc(-n2cnnn2)cc1)C(c1ccccc1)c1ccccc1 the results were Pf growth 48h inconclusive, Shiga toxin inh 11, FBPA Giardia inh 0%, CHX counter -2 and Pf growth 96h -13%.
Screening CC(=O)C1=NOC(CNc2ncc(C(F)(F)F)cc2Cl)C1 (stereo not given) returned Pf growth 48h 36%, Shiga toxin inh 81, FBPA Giardia inh -1%, CHX counter 17*, NS1 function inh -8% and Pf growth 96h -4%.
For O=C(Nc1c(-c2ccccc2)nc2ccccn12)c1ccccc1 the results were Pf growth 48h inconclusive, Shiga toxin inh 19, FBPA Giardia inh 12%, CHX counter 5, NS1 function inh -21% and Pf growth 96h -30%.
For Cc1csc(NC(=O)CSc2nnc(C)c(=O)n2N)n1 the results were Pf growth 48h 32%, Shiga toxin inh -4, FBPA Giardia inh 14%, CHX counter 9, NS1 function inh 4% and Pf growth 96h 34%.
`COc1ccc(-n2cccc2C=O)cc1` gave Pf growth 48h 18%, Shiga toxin inh 19, FBPA Giardia inh 1%, CHX counter -1, NS1 function inh -9% and Pf growth 96h -14%.
CN1CCN(C(=O)/C=C/c2ccc3c(c2)OCO3)CC1 was read as Pf growth 48h -6%, Shiga toxin inh 38, FBPA Giardia inh -2%, CHX counter 26*, NS1 function inh 26% and Pf growth 96h 12%.
`Cc1ccc(NC(=O)CCS(=O)(=O)c2cccc3nonc23)c(Br)c1` gave Pf growth 48h 10%, Shiga toxin inh -2, FBPA Giardia inh -1%, CHX counter 13, NS1 function inh -10% and Pf growth 96h 3%.
O=C(COc1ccc2cc(Br)ccc2c1Br)N1CCOCC1 was read as Pf growth 48h 17%, Shiga toxin inh 30*, CHX counter 29*, NS1 function inh -36% and Pf growth 96h -3%.
`Cc1ccccc1C(=O)NNC(=O)c1cc(S(=O)(=O)N2CCOCC2)ccc1C` gave Pf growth 48h -5% and Pf growth 96h -1%.
C/C(=N\Nc1cccc(Cl)c1)C1(C)N(O)C(C)(C)C(c2ccco2)=[N+]1[O-] (stereo not given) was read as Pf growth 48h 7.4µM*, Shiga toxin inh 74*, FBPA Giardia inh -8%, CHX counter 30*, NS1 function inh -3% and Pf growth 96h inconclusive.
Screening CCOC(=O)C(=O)Nc1ccc(S(=O)(=O)Nc2nccs2)cc1 returned Pf growth 48h 8%, Shiga toxin inh -3, FBPA Giardia inh -14%, CHX counter -3, NS1 function inh 20% and Pf growth 96h 10%.
Screening NC(=O)c1ccsc1N returned Pf growth 48h 0%, Shiga toxin inh -6, FBPA Giardia inh inconclusive, CHX counter -7, NS1 function inh 5% and Pf growth 96h -33%.
For COc1ccc(-n2nc(C(=O)NCC(=O)Nc3cc(Cl)c(OC)cc3OC)c3ccccc3c2=O)cc1 the results were Pf growth 48h inconclusive, Shiga toxin inh -10, FBPA Giardia inh -4%, CHX counter -5, NS1 function inh 5% and Pf growth 96h 0%.
Screening CCOC(=O)N1CCN(C(=O)CCSc2ccc(Cl)cc2)CC1 returned Pf growth 48h 26%, Shiga toxin inh 18, FBPA Giardia inh 3%, CHX counter 13, NS1 function inh -1% and Pf growth 96h -20%.
For COc1nc(C)nc2c1sc1nc3c(cc12)COC(C)(C)C3 the results were Shiga toxin inh 58, FBPA Giardia inh -8%, CHX counter 34*, NS1 function inh 1% and Pf growth 96h 252%.
Screening O=C(c1cccc(NS(=O)(=O)c2ccc(F)c(F)c2)c1)N1CCN(C(c2ccccc2)c2ccccc2)CC1 returned Pf growth 48h 13µM*, Shiga toxin inh -8, FBPA Giardia inh 10%, CHX counter 7, NS1 function inh 17% and Pf growth 96h inconclusive.
`O=C(NCc1ccccn1)c1ccccc1OCc1ccc(Cl)cc1Cl` gave Pf growth 48h inconclusive and Pf growth 96h 15µM*.
`Cc1cc(C(=O)NC2CCCCC2)c(C)o1` gave Pf growth 48h -4% and Pf growth 96h 42%.
